PMC7819943, “Rice protein-binding microarrays: a tool to detect cis-acting elements near promoter regions in rice”
Over roughly 68,000 sequences, “fluorescence intensity (a.u.)” has its median near 9,100; the highest 2% begin near 16,000. For the sample, the highest values were picked, then their nearest neighbours and some sequences at random.

molecular target: OsWRKY34 (Oryza sativa, UniProt Q0JBA9 1-250); test: protein-binding microarray (RPBM); PBS, 2% BSA, 51.3 ng/ul salmon testes DNA, 50 uM zinc acetate, 200 nM TF, 25 C, 1 h; high values mean tight binding; conditions: protein: recombinant; tags: N-terminal polyhistidine and DsRed monomer fusion (pET32a); label: CyDye5-dUTP incorporated in the synthesized complementary strand; 3' TTTTT single-stranded linker to array surface; dsDNA, one strand shown
In short: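 Transcription factors were made in E. coli BL21-CodonPlus as N-terminal fusions to a polyhistidine tag and DsRed, then purified on Ni–NTA. After primer extension with Cy5-dUTP and blocking with 2% BSA, a custom Agilent array was exposed for 1 h at 25 °C to 200 nM protein in PBS, 2% BSA, salmon testes DNA and 50 µM zinc acetate. Washed arrays were scanned on an Axon 4000B, and the binding signal is per-feature fluorescence intensity in arbitrary units.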

OsWRKY34, sequence (Q0JBA9 entry or part of it): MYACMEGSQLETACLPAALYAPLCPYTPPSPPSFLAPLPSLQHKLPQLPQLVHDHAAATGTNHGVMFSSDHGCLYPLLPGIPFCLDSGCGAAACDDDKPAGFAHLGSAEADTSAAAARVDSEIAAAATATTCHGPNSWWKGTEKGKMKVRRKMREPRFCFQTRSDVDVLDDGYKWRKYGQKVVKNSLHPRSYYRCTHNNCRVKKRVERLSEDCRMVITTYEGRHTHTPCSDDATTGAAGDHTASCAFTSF

| Sequence | binding signal |
| --- | --- |
| CTATATATAAACGAGCACATCTCGTCGTCCCTCGCCATTCCGGAGTCACCTAGTGCAG | 10400 fluorescence intensity (a.u.) |
| GACTTTTTAGCACATTTTTGACCGTTCATCTTATTCAAAACGGAGTCACCTAGTGCAG | 8780 fluorescence intensity (a.u.) |
| CTCCCTCCCACTCCCCTTTTCGTAATTCCTTCCGCGCTTTCGGAGTCACCTAGTGCAG | 8150 fluorescence intensity (a.u.) |
| ACCACCCTACCTAGCTTAGAATATTTACCATGCATTCTCTCGGAGTCACCTAGTGCAG | 11100 fluorescence intensity (a.u.) |
| AGACAAACTCTGGTTTCCGTGTCCAACGTTTGACCGTTCGCGGAGTCACCTAGTGCAG | 11300 fluorescence intensity (a.u.) |
| CTCTCTCGCTTCTTCTCTGTGTGTGTGTTGCGTGGTGGGGCGGAGTCACCTAGTGCAG | 23800 fluorescence intensity (a.u.) |
| GGTTTCGGTTAACTTTTGTGCACACTCGCCAGTGAGAGTTCGGAGTCACCTAGTGCAG | 12300 fluorescence intensity (a.u.) |
| CGACGCGCCATCGCCTCGCCTCTCACCTACTGCCTCGTCCCGGAGTCACCTAGTGCAG | 8820 fluorescence intensity (a.u.) |
| CCCGTGTCTTCCCAACCACGTTGACCACGACTTTTTCGTTCGGAGTCACCTAGTGCAG | 9480 fluorescence intensity (a.u.) |
| GAAGGAGAAGGAGAGGGGAGGGGCTGACGGGTGGGGTCCACGGAGTCACCTAGTGCAG | 14000 fluorescence intensity (a.u.) |
| TCGTTTCAAAATACTTGACACCGTTGACTTTTTAGTACGTCGGAGTCACCTAGTGCAG | 23300 fluorescence intensity (a.u.) |
| GCATCTCCACAGTCCACACTGTGCGCGCCATTCTTATCCTCGGAGTCACCTAGTGCAG | 14100 fluorescence intensity (a.u.) |
| CAAATGGCCCACCTGTCCTAGCTTGGCCCGGCCCGGGCACCGGAGTCACCTAGTGCAG | 8680 fluorescence intensity (a.u.) |
| ACCCACTTTCGACTCCATGAATTTCATCACATTTGTTTTACGGAGTCACCTAGTGCAG | 18600 fluorescence intensity (a.u.) |
| CCTTTCACCCGCCCAAACTCATCCATCCATCGATCGCCCTCGGAGTCACCTAGTGCAG | 8560 fluorescence intensity (a.u.) |
| CCCGGCCTTAGCATACTATTATTTTAGCACTAATCTTAACCGGAGTCACCTAGTGCAG | 9300 fluorescence intensity (a.u.) |
| GAGGCTGGGCTGGGCGGGCGTATCGTTCCTGCTCCCGGAGCGGAGTCACCTAGTGCAG | 25400 fluorescence intensity (a.u.) |
| AGTCAGTGGGTAAATTCTTTAAAAACTCCTATGTTTTTTCCGGAGTCACCTAGTGCAG | 9550 fluorescence intensity (a.u.) |
| TTTGTGTATTATTTGTATTGTGTTTGTGAATTCAATAAATCGGAGTCACCTAGTGCAG | 8800 fluorescence intensity (a.u.) |
| TTCTTTTGCCGTGCTCCCAGATTCTCCGGTCGCCACGACTCGGAGTCACCTAGTGCAG | 8590 fluorescence intensity (a.u.) |
| ACTAGTGGGCTGCTTGGGTGGGGAGCCCGGGCCGGCAGATCGGAGTCACCTAGTGCAG | 12000 fluorescence intensity (a.u.) |
| CAGCACCAACGTTCTCTTCGGCCGATTCGGCGATTGCATCCGGAGTCACCTAGTGCAG | 8930 fluorescence intensity (a.u.) |

| Sequence | binding signal |
| --- | --- |
| AGCGCGTCGCTTTCTTTCTTTCTTTCAGTTTTTTTTTTCCCGGAGTCACCTAGTGCAG | 10500 fluorescence intensity (a.u.) |
| GTATAACGCCGTTGACTTTTTAACCAATGTTTGACCATTCCGGAGTCACCTAGTGCAG | 40400 fluorescence intensity (a.u.) |
| CCACCTGCTCGCCGTCGACGCCGCCCTCGCCATCTTCAATCGGAGTCACCTAGTGCAG | 12800 fluorescence intensity (a.u.) |
| GGTGGGCTATAAATATAGTTGGGGAGGGGAGGGAAGACCCCGGAGTCACCTAGTGCAG | 16700 fluorescence intensity (a.u.) |
| GCCGTCGCCGTCGCCGTCCTCCTCGTTGTCGTTGTCGTCGCGGAGTCACCTAGTGCAG | 9000 fluorescence intensity (a.u.) |
| CGTTGACTTTTTTTCAACGTTTAATAATTTATCTTATTCACGGAGTCACCTAGTGCAG | 12900 fluorescence intensity (a.u.) |
| TTTATTCTCTGTTCCTCTTTTTTTCATATTCGTTTTTCACCGGAGTCACCTAGTGCAG | 13200 fluorescence intensity (a.u.) |
| AATTTGTGTGTAATTTTTTAGGATTTGTGATGTATTTGATCGGAGTCACCTAGTGCAG | 9210 fluorescence intensity (a.u.) |
| GAGTTGGGTTGGAGTGGTTTGGATCGCTGCTTCACTAGGGCGGAGTCACCTAGTGCAG | 27400 fluorescence intensity (a.u.) |
| TGATCGAGAGAGGTGTTGTTGGAAGCTTGGTTGGTTGGGGCGGAGTCACCTAGTGCAG | 9000 fluorescence intensity (a.u.) |
| TGTCCGGTATTTTAAGTTTAGGGTGAGTAATATCTGGTTTCGGAGTCACCTAGTGCAG | 10600 fluorescence intensity (a.u.) |
| GTTTCCTGGTGGTCCAATATAATACCTAGATAAGGTGTATCGGAGTCACCTAGTGCAG | 8510 fluorescence intensity (a.u.) |
| ATGAGTATATATAAGCTTAGTCTCTTTTCTTTTCTTTCTTCGGAGTCACCTAGTGCAG | 8940 fluorescence intensity (a.u.) |
| AGGGCGGTGGGGCGGCAAGGGACCAGATGGTGGGGCGGCACGGAGTCACCTAGTGCAG | 11100 fluorescence intensity (a.u.) |
| CTATGGTTTGGTTTGAATTTTACTGTTGTATGCTGTTCCCCGGAGTCACCTAGTGCAG | 8660 fluorescence intensity (a.u.) |
| TTCCCTCCATATTTTAATGTATGACGCCGTTGACTTTTTACGGAGTCACCTAGTGCAG | 17700 fluorescence intensity (a.u.) |
| CTCCGGGGAATATCTATGGGTCTTGTGGGTGTAGGGAGGACGGAGTCACCTAGTGCAG | 8770 fluorescence intensity (a.u.) |
| GGGTGGAGCTGAACTGATGGGCCGAACTATGTATGGTTGGCGGAGTCACCTAGTGCAG | 9030 fluorescence intensity (a.u.) |
| TGGTGTTGTTGGTGTCGTCTTGTTCTTGTTTGTGTTTTCTCGGAGTCACCTAGTGCAG | 15900 fluorescence intensity (a.u.) |
| CCGTTGACTTTTTAACTAATGTTTAACCATTCATTTTATTCGGAGTCACCTAGTGCAG | 28900 fluorescence intensity (a.u.) |
| TTGACAATGGTTGGGGTGGTGGTGGTGTTCGCGGTGATGACGGAGTCACCTAGTGCAG | 31700 fluorescence intensity (a.u.) |
